# Where “and” joins values, the source holds several entries; their conditions need not be identical. Equal values may be shown once. Records with an inconclusive call do not appear. A call without a number means that no potency is given here. A structure can be active in one record and inactive in another. Calls of active or inactive are those of the source. Unless noted, calls follow the shape of the dose curve; as a rule, active = well fitted curve in the direction sought with a large enough effect in the repeat runs; inconclusive = weak or mixed curves; inactive = no such curve, though single readings can be large; an effect the other way counts as inactive or inconclusive.
# Tests used:
# [1] = biological target: Retinoic acid receptor RXR-alpha (Homo sapiens) (UniProt P19793); experiment: qHTS assay to identify small molecule agonists of the RXR signaling pathway (AID 1159527; calls by dose curve; also: nearly all actives have a fitted effect of over 35% in size; also: potency is read from the fitted curve at half-maximal effect)
# Summary of the method: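 qHTS of the Tox21 10K library in GeneBLAzer RXR-alpha HEK 293T cells carrying a beta-lactamase reporter […]; 16 hr treatment, 9-cis retinoic acid as agonist control, FRET read-out.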
# [2] = qHTS assay to identify small molecule agonists of the RXR signaling pathway - cell viability counter screen (AID 1159529); also: nearly all actives have a fitted effect of over 50% in size; also: potency is read from the fitted curve at half-maximal effect; as to activity change, negative = cytotoxicity: series mostly up to about 77 µM
# Summary of the method: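 Cell viability is measured by CellTiter-Glo luminescence, 30 min at room temperature, in wells already read for beta-lactamase. Engineered HEK 293T cells (RXR-alpha-UAS-bla) are dosed 16 hr at 37 C. Tetraoctyl ammonium bromide serves as positive control.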
# [3] = qHTS assay to identify small molecule antagonists of the retinoid acid receptor (RAR) signaling pathway - cell viability counter screen (AID 1159551); also: nearly all actives have a fitted effect of over 35% in size
# Summary of the method: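 C3RL4 cells were seeded overnight at 37 C, then treated with compounds plus 1 uM (final) retinol for 6 h at 37 C. Viability was read as ATP by CellTiter-Glo luminescence after 30 min at room temperature.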
# [4] = qHTS assay to identify small molecule antagonists of the retinoic acid receptor (RAR) signaling pathway (AID 1159552; also: nearly all actives have a fitted effect of over 50% in size; also: potency is read from the fitted curve at half-maximal effect)
# Summary of the method: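 Quantitative HTS in C3RL4 RARE-luciferase reporter cells. Compounds were added with 1 uM (final) retinol; luminescence was read after 6 hr.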
# [5] = qHTS assay to identify small molecule agonists of the retinoic acid receptor (RAR) signaling pathway (AID 1159553); also: potency is read from the fitted curve at half-maximal effect
# Summary of the method: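 C3RL4 cells carrying a RARE luciferase reporter were plated overnight at 37 C, then exposed to compounds in DMSO for 6 hr at 37 C and 5% CO2. Luminescence was read 30 min after luciferase reagent addition at room temperature.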
# [6] = qHTS assay to identify small molecule antagonists of the estrogen related receptor (ERR) signaling pathway - cell viability counter screen (AID 1224818);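 also: series mostly up to about 46 µM; viability measured after 17.5 h of compound exposure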
# Summary of the method: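 ERR reporter cells plated 6 h at 37 C/5% CO2, then compounds in DMSO pin-transferred and incubated 17.5 h at 37 C. Viability read as CellTiter-Fluor fluorescence after 30 min at 37 C.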
# [7] = qHTS assay to identify small molecule antagonists of the estrogen related receptor (ERR) signaling pathway (AID 1224819;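 also: luminescence from an ERR-driven luciferase reporter measured with One-Glo reagent; series mostly up to about 46 µM; nearly all actives have a fitted effect of over 50% in size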)
# Summary of the method: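 ERR reporter cells were plated at 2,000 cells/well and left 6 h at 37 C/5% CO2 before pin-tool transfer of compounds in DMSO. After 18 h at 37 C, One-Glo was added and luminescence was read 30 min later at room temperature.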
# [8] = qHTS assay to identify small molecule agonists of the estrogen related receptor (ERR) signaling pathway (AID 1224820)
# Summary of the method: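 ERR reporter cells (NTP line) plated 2,000/well, incubated 6 h at 37 C/5% CO2, then pinned with compounds in DMSO and held 18 h at 37 C. One-Glo added; luminescence read after 30 min at room temperature.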
# [9] = test system: estrogen-related receptor alpha (ERRalpha) with PGC-1alpha coactivator, human; experiment: qHTS assay to identify small molecule antagonists of the estrogen related receptor signaling pathway with the pleiotropic PPARgamma coactivator (PGC) (AID 1224821; calls by dose curve;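 also: series mostly up to about 46 µM; lower luminescence signal means antagonism of PGC/ERR signalling; nearly all actives have a fitted effect of over 50% in size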)
# Summary of the method: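 Cells engineered for PGC/ERR signalling (line from NTP) were plated 6 h at 37 C/5% CO2, then exposed to DMSO-dissolved compound for 18 h at 37 C. Luciferase activity was read by One-Glo luminescence after 30 min at room temperature.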
# [10] = qHTS assay to identify small molecule antagonists of the estrogen related receptor signaling pathway with the pleiotropic PPARgamma coactivator (PGC) cell viability counter screen (AID 1224822; also: series mostly up to about 46 µM)
# Summary of the method: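 PGC/ERR cells were seeded at 2,000 cells/well, rested 6 h at 37 C/5% CO2, then given compounds in DMSO by pin tool and incubated 17.5 h at 37 C. Viability came from CellTiter-Fluor fluorescence after 30 min.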
# [11] = qHTS assay to identify small molecule agonists of the estrogen related receptor signaling pathway with the pleiotropic PPARgamma coactivator (PGC) (AID 1224823)
# Summary of the method: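 PGC/ERR reporter cells were seeded, rested 6 h at 37 C/5% CO2, then exposed to compounds in DMSO by pin transfer for 18 h at 37 C. Luciferase activity was read as luminescence after One-Glo reagent and 30 min at room temperature.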
# [12] = qHTS assay to identify small molecule antagonists of the estrogen related receptor (ERR) signaling pathway from Tox21 library - cell viability counter screen (AID 1224834); also: nearly all actives have a fitted effect of over 30% in size; also: potency is read from the fitted curve at half-maximal effect
# Summary of the method: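 ERR reporter cells were plated 6 h before compound addition, then exposed to test compounds in DMSO for 17.5 h at 37 C. Viability was read as CellTiter-Fluor fluorescence after a 30-minute incubation at 37 C.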
# [13] = biological target: Luciferin 4-monooxygenase (Photinus pyralis) (UniProt P08659); experiment: qHTS assay to identify small molecule inhibitors of firefly luciferase (AID 1224835); also: nearly all actives have a fitted effect of over 25% in size; also: potency is read from the fitted curve at half-maximal effect; as to activity change, negative = inhibition: series mostly up to about 120 µM
# Summary of the method: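 Quantitative HTS format; KM concentrations of both substrates. Purified P. pyralis FLuc activity quantified from luminescence images.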
# [14] = qHTS assay to identify small molecule agonists of the constitutive androstane receptor (CAR) signaling pathway - cell viability counter screen (AID 1224836); also: series mostly up to about 92 µM; nearly all actives have a fitted effect of over 45% in size
# Summary of the method: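 Counter screen multiplexed with the CAR reporter readout: HepG2 cells co-transfected with hCAR and the CYP2B6-2.2kb construct receive a 15-concentration compound series and 0.75 uM PK11195 (final), then CellTiter-Fluor fluorescence is read after 23 h.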
# [15] = qHTS assay to identify small molecule antagonists of the constitutive androstane receptor (CAR) signaling pathway - cell viability counter screen (AID 1224837); also: series mostly up to about 92 µM; nearly all actives have a fitted effect of over 45% in size
# Summary of the method: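 HepG2 cells stably expressing hCAR and a CYP2B6-2.2kb reporter were plated and pre-incubated 4 hr at 37 C/5% CO2, then given compounds at 15 concentrations plus 50 nM CITCO (final). After 23 hr, viability was read by CellTiter-Fluor fluorescence.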
# [16] = qHTS assay to identify small molecule antagonists of the estrogen related receptor signaling pathway with the pleiotropic PPARgamma coactivator (PGC) from Tox21 10K library - cell viability counter screen (AID 1224840; active = well fitted cell-killing curve with a large enough effect in the repeat runs, not every such curve was filed as active; also: nearly all actives have a fitted effect of over 40% in size)
# Summary of the method: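 PGC/ERR cells were seeded at 2,000 cells/well and left 6 hours at 37 C/5% CO2 before pin-tool addition of compounds in DMSO. After 17.5 hours at 37 C, CellTiter-Fluor was added and fluorescence read 30 minutes later.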
# [17] = qHTS assay to identify small molecule agonists of the estrogen related receptor signaling pathway with the pleiotropic PPARgamma coactivator (PGC) from Tox21 10K library (AID 1224842); also: nearly all actives have a fitted effect of over 15% in size
# Summary of the method: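 PGC/ERR reporter cells (NTP line) were seeded 2,000 per well, rested 6 h at 37 C/5% CO2, then pin-dosed with compounds in DMSO for 18 h at 37 C; luciferase read by One-Glo luminescence after 30 min at room temperature.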
# [18] = qHTS assay to identify small molecule antagonists of the estrogen related receptor signaling pathway with the pleiotropic PPARgamma coactivator (PGC) from Tox21 10K library (AID 1224841; call rule not given here)
# Summary of the method: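 PGC/ERR reporter cells were seeded at 2,000 cells/well and held 6 hours at 37 C/5% CO2 before pin-tool addition of compounds in DMSO. After 18 hours at 37 C, One-Glo was added and luminescence read after 30 minutes at room temperature.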
# [19] = biological target: Nuclear receptor subfamily 1 group I member 3 (Homo sapiens) (UniProt Q14994); experiment: qHTS assay to identify small molecule antagonists of the constitutive androstane receptor (CAR) signaling pathway (AID 1224838); also: nearly all actives have a fitted effect of over 40% in size
# Summary of the method: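 HepG2 cells stably co-transfected with hCAR and a CYP2B6-2.2kb luciferase reporter were seeded 4 h before compound addition at 15 concentrations. Cells were stimulated with 50 nM CITCO (final) for 24 h at 37 C; luciferase luminescence was then read.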
# [20] = biological target: Nuclear receptor subfamily 1 group I member 3 (Homo sapiens) (UniProt Q14994); experiment: qHTS assay to identify small molecule agonists of the constitutive androstane receptor (CAR) signaling pathway (AID 1224839); also: series mostly up to about 92 µM; nearly all actives have a fitted effect of over 15% in size
# Summary of the method: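 A 15-concentration quantitative screen uses HepG2 cells co-transfected stably with human CAR and CYP2B6-2.2kb reporter. Treatment lasts 24 h with 0.75 uM PK11195 final present; ONE-Glo luminescence is the signal.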
# Luciferin 4-monooxygenase (Photinus pyralis), sequence (P08659 whole entry, looked up): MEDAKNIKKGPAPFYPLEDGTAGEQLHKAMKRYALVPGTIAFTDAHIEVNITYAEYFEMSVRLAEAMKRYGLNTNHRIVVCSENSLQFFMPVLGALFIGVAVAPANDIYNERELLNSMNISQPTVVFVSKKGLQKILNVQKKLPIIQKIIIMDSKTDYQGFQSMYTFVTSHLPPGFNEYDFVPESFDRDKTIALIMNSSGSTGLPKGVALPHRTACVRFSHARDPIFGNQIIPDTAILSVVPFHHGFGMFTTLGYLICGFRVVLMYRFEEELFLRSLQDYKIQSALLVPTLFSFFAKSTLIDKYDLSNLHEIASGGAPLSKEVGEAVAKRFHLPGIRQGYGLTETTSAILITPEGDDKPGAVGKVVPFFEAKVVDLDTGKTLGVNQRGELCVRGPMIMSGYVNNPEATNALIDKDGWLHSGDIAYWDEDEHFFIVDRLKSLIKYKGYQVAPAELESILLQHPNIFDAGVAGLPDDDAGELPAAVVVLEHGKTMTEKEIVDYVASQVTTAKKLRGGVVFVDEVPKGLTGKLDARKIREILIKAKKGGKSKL
# Nuclear receptor subfamily 1 group I member 3 (Homo sapiens), sequence (Q14994 whole entry, looked up): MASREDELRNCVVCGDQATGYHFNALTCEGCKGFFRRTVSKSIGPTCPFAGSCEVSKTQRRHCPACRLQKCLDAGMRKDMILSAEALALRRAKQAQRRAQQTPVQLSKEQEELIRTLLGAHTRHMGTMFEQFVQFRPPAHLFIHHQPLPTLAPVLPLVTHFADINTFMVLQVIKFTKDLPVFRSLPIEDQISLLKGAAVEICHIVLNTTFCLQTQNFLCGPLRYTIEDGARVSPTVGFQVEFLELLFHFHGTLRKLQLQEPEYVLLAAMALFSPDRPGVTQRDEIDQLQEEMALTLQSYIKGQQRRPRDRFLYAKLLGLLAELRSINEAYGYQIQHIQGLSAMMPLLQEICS
# Retinoic acid receptor RXR-alpha (Homo sapiens), sequence (P19793 whole entry, looked up): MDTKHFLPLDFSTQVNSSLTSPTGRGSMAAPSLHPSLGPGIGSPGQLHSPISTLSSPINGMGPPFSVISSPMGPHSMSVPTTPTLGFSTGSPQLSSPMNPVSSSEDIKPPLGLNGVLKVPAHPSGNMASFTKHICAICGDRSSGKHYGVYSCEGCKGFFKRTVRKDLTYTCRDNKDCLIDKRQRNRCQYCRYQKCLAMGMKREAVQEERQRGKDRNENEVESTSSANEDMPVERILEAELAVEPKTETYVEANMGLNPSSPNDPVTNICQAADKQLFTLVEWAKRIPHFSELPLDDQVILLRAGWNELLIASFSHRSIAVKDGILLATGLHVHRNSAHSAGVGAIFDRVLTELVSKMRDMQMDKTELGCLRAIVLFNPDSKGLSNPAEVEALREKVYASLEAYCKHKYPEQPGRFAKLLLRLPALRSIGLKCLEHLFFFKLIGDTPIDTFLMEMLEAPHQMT
structure (smiles),measurement,setting,value
C[C@](N)(Cc1ccc(O)cc1)C(=O)O,activation,[1],8.62% [at 6.98 µM] (inactive)
same,"activity change, negative = cytotoxicity",[2],10.7% [at 6.97 µM] (inactive)
same,"activity change, negative = cytotoxicity",[3],0.103% [at 8.39 µM] (inactive)
same,"activity, negative = inhibition",[4],-1.72% [at 8.39 µM] (inactive)
same,activation,[5],-0.945% [at 8.36 µM] (inactive)
same,outcome,[6],inactive
same,outcome,[7],inactive
same,outcome,[8],inactive
same,outcome,[9],inactive
same,outcome,[10],inactive
same,outcome,[11],inactive
same,"viability change, negative = cytotoxic",[12],1.82% [at 8.39 µM] (inactive)
same,"activity change, negative = inhibition",[13],0.0392% [at 10.5 µM] (inactive)
same,"viability change, negative = cytotoxic",[14],11.1% [at 8.39 µM] (inactive)
same,"activity change, negative = cytotoxicity",[15],2.5% [at 8.39 µM] (inactive)
same,"viability change, negative = cytotoxic",[16],-0.23% [at 8.39 µM] (inactive)
same,activation,[17],-0.549% [at 8.39 µM] (inactive)
COC(=O)C1=C(C)NC(C)=C(C(=O)OC)C1c1ccccc1[N+](=O)[O-],Potency,[1],inactive
same,Potency,[2],27.6 µM (active) and inactive
same,outcome,[3],inactive
same,Potency,[4],inactive
same,Potency,[5],24.4 µM (active) and inactive
same,outcome,[6],inactive
same,outcome,[7],inactive
same,outcome,[8],inactive
same,outcome,[9],inactive
same,outcome,[10],inactive
same,outcome,[11],inactive
same,Potency,[12],54.5 µM (active) and inactive
same,Potency,[13],40 µM (active) and inactive
same,Potency,[14],inactive
same,Potency,[15],inactive
same,Potency,[16],inactive
same,Potency,[18],inactive
same,outcome,[17],inactive
c1cnc(N2CCN(Cc3ccc4c(c3)OCO4)CC2)nc1,Potency,[1],inactive
same,Potency,[2],inactive
same,outcome,[3],inactive
same,Potency,[4],inactive
same,Potency,[5],inactive
same,outcome,[6],inactive
same,outcome,[10],inactive
same,Potency,[12],inactive
same,Potency,[13],inactive
same,Potency,[14],inactive
same,Potency,[15],inactive
same,Potency,[19],inactive
same,Potency,[20],inactive
CC(C[N+](C)(C)C)OC(N)=O (stereo not given),Potency,[1],inactive
same,Potency,[2],inactive
same,outcome,[3],inactive
same,Potency,[4],inactive
same,Potency,[5],inactive
same,outcome,[6],inactive
same,outcome,[7],inactive
same,outcome,[8],inactive
same,outcome,[9],inactive
same,outcome,[10],inactive
same,outcome,[11],inactive
same,Potency,[13],inactive
same,Potency,[14],inactive
same,Potency,[15],inactive
same,Potency,[19],inactive
same,Potency,[18],inactive
same,outcome,[17],inactive
COc1ccc(CCN(C)CCCC(C#N)(c2cc(OC)c(OC)c(OC)c2)C(C)C)cc1OC (stereo not given),Potency,[1],inactive
same,Potency,[2],inactive
same,outcome,[3],inactive
same,Potency,[4],inactive
same,Potency,[5],inactive
same,outcome,[6],inactive
same,outcome,[10],inactive
same,Potency,[12],29.8 µM (active)
same,Potency,[13],inactive
same,Potency,[19],inactive
same,Potency,[20],inactive
same,Potency,[16],inactive
NC(=O)c1cn(Cc2c(F)cccc2F)nn1,Potency,[1],inactive
same,Potency,[2],inactive
same,outcome,[3],inactive
same,Potency,[4],inactive
same,Potency,[5],inactive
same,outcome,[6],inactive
same,outcome,[10],inactive
same,Potency,[12],inactive
same,Potency,[13],inactive
same,Potency,[15],inactive
same,Potency,[19],inactive
same,Potency,[20],inactive
same,Potency,[16],inactive
CCn1nc(C(=O)O)c(=O)c2cc3c(cc21)OCO3,Potency,[1],inactive
same,Potency,[2],inactive
same,outcome,[3],inactive
same,Potency,[4],inactive
same,Potency,[5],inactive
same,outcome,[6],inactive
same,outcome,[7],inactive
same,outcome,[8],inactive
same,outcome,[9],inactive
same,outcome,[10],inactive
same,outcome,[11],inactive
same,Potency,[12],inactive
same,Potency,[13],inactive
same,Potency,[14],inactive
same,Potency,[15],inactive
same,Potency,[16],inactive
same,Potency,[18],inactive
same,outcome,[17],inactive
C[N+](C)(C)CCCCCC[N+](C)(C)C,Potency,[1],inactive and 10.7 µM (active)
same,Potency,[2],inactive
same,outcome,[3],inactive
same,Potency,[4],inactive and 16.8 µM (active)
same,Potency,[5],inactive
same,outcome,[6],inactive
same,outcome,[10],inactive
same,Potency,[12],inactive
same,Potency,[13],inactive
same,Potency,[14],inactive
same,Potency,[15],inactive
same,Potency,[16],inactive

# Source: PubChem BioAssay (Tox21)
